The full ranking holds about 1,000 compounds; the median of “relative growth in counter assay (no AraC = 100%, AraC + DMSO = 0%)” is about -1.1, and the highest 2% start at about 20. This is one part of a sample in which the highest values are shown more often than they occur.
system: HEK293FT dCK*-only; experiment: relative growth in counter assay (no AraC = 100%, AraC + DMSO = 0%); higher = more growth rescue independent of IKZF1; details: compound concentration: 5 uM; AraC concentration: 0.3 uM; overnight pretreatment + 4 days AraC
Experimental: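 Growth recovery screen of the molecular-glue-like (Specs) library. HEK293FT cells expressing a dCK*-IKZF1 fusion (primary) or dCK* alone (counter) were pretreated overnight with compound at 5 uM, then given 0.3 uM AraC for 4 days. Hoechst nuclei were counted by imaging. Primary: normalised to pomalidomide (100%) and DMSO (0%), mean of 2 replicates. Counter: normalised to no-AraC (100%) and AraC+DMSO (0%), single replicate.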

SMILES	relative growth in counter assay [%]
COc1ccc(-c2csc(Nc3ccc(S(=O)(=O)Nc4nc(C)cc(C)n4)cc3)n2)cc1	-6.81
Cc1cc(C)nc(NS(=O)(=O)c2ccc(Nc3nc(-c4ccc(Cl)cc4)cs3)cc2)n1	-7.62
COc1cc2c(cc1CCC(=O)N1CCCC1c1cccc(Nc3nccs3)n1)CCC2 (stereo not drawn)	-3.49
O=C(Nc1ccc(S(=O)(=O)Nc2ccccn2)cc1)c1cc2ccccc2o1	-2.82
CC(C)CC(=O)N1CCCC1c1csc(Nc2ccccn2)n1 (stereo not drawn)	-4
Cc1cnc(Nc2cccc(C3CN(C(=O)Cc4ccccc4)CCO3)n2)s1 (stereo not drawn)	-5.45
COCC(=O)N1CCCC1c1cccc(Nc2ncc(C)s2)n1 (stereo not drawn)	0.29
Cc1cnc(Nc2cccc(C3CN(C(=O)COc4cccc(F)c4)CCO3)n2)s1 (stereo not drawn)	-7.34
O=C(O)CCOCCOCCNc1ccc2c(c1)C(=O)N(C1CCC(=O)NC1=O)C2=O (stereo not drawn)	-0.35
Cc1cnc(Nc2cccc(C3CCN(C(=O)C4CCC4)CC3)n2)s1	-21
COc1ccc(Br)cc1/C=N/NS(=O)(=O)c1ccccc1	-21.2
O=C(Nc1ccc(S(=O)(=O)Nc2ncccn2)cc1)c1ccccc1Br	-0.83
Cc1cccc(OCC(=O)Nc2ccc(S(=O)(=O)Nc3nc(C)cc(C)n3)cc2)c1	-12
O=C(/C=C/c1ccco1)N1CCCC(c2csc(Nc3ccccn3)n2)C1 (stereo not drawn)	11.1
Cc1cccc(N2CC(C(=O)Nc3ccc(S(=O)(=O)Nc4ncccn4)cc3)CC2=O)c1C (stereo not drawn)	2.21
Cc1cnc(Nc2cccc(C3CCN(C(=O)C4C5C=CC(C5)C4C(=O)NCCO)CC3)n2)s1 (stereo not drawn)	-24.7
COc1ccc(C(=O)Nc2ccc(S(=O)(=O)Nc3nccc(C)n3)cc2)cc1	-6.7
Cc1cc(NS(=O)(=O)c2ccc(NC(=O)c3ccccc3)cc2)nc(C)n1	0.4
O=C(O)CCOCCOCCOCCNc1cc2c(cc1F)C(=O)N(C1CCC(=O)NC1=O)C2=O (stereo not drawn)	0.94
CC(=O)N1CCCC1c1csc(Nc2ccccn2)n1 (stereo not drawn)	6.68
Cc1cnc(Nc2cccc(C3CN(C(=O)C4CCCC(C)C4)CCO3)n2)s1 (stereo not drawn)	-12.6
CCCC(=O)Nc1ccc(S(=O)(=O)Nc2cc(OC)nc(OC)n2)cc1	-1.4
Cc1cnc(Nc2cccc(C3CN(C(=O)COc4ccccc4)CCO3)n2)s1 (stereo not drawn)	-9.61
COCC(C)NC(=O)CN1CCC(c2cccc(Nc3nccs3)n2)CC1 (stereo not drawn)	-1.53
CCCc1cnc(Nc2cccc(C3CCN(C(=O)C4CCCCN4CC(=O)O)CC3)n2)s1 (stereo not drawn)	-19.3
COc1ccc(NC(=O)CN2CCC(c3cccc(Nc4nc(C)cs4)n3)CC2)cc1	13.8
Cc1cnc(Nc2cccc(C3CCN(C(=O)C4CCC(=O)N4)CC3)n2)s1 (stereo not drawn)	-24.6

SMILES	relative growth in counter assay [%]
Cc1ccnc(NS(=O)(=O)c2ccc(NC(=O)c3ccc(-c4ccccc4)cc3)cc2)n1	0.76
Cc1ccc(Oc2cccc(N3C(=O)c4ccc(Oc5ccc(N)cc5)cc4C3=O)c2)cc1C	-3.99
O=C(Nc1ccc(S(=O)(=O)Nc2ccccn2)cc1)c1ccco1	4.23
Cc1cnc(Nc2cccc(C3CN(C(=O)C45CC6CC(CC(C6)C4)C5)CCO3)n2)s1 (stereo not drawn)	-1.75
Cc1ccc2[nH]nc(C(=O)N3CCCC3c3cccc(Nc4nc(C)cs4)n3)c2c1 (stereo not drawn)	2.1
COc1cc(NS(=O)(=O)c2ccc(NC(=O)c3ccc([N+](=O)[O-])cc3)cc2)nc(OC)n1	4.43
COc1ccc(CCC(=O)N2CCOC(c3cccc(Nc4ncc(C)s4)n3)C2)cc1 (stereo not drawn)	9.66
O=C1CCC(N2C(=O)c3cc(F)c(N4CCN(CCC5CCNCC5)CC4)cc3C2=O)C(=O)N1 (stereo not drawn)	1.21
CC(C)(C)C(=O)N1CCC(Cc2ccc(Nc3ncc(-c4ccc(F)cc4)s3)nc2)CC1	12.2
CNC(=O)C1(c2cccc(Nc3ncc(C)s3)n2)CCN(C(=O)C2CCCCC2)CC1	-21.2
Cn1nccc1/C=C/C(=O)N1CCCC1c1csc(Nc2ccccn2)n1 (stereo not drawn)	-0.93
CC(=O)N1CCC(Cc2cccc(Nc3nccs3)n2)CC1	-8.99
CCOC(=O)c1nc[nH]c1C(=O)N1CCOC(c2cccc(Nc3ncc(C)s3)n2)C1 (stereo not drawn)	-2.22
Cc1csc(Nc2cccc(C3CN(C(=O)CCc4nc(C)no4)CCO3)n2)n1 (stereo not drawn)	4.72
CC(C)(C)CC(=O)Nc1ccc(S(=O)(=O)Nc2ncccn2)cc1	-0.2
Cc1cnc(Nc2cccc(C3CN(C(=O)C4CCCC4)CCO3)n2)s1 (stereo not drawn)	-17
COc1cccc(C(=O)Nc2ccc(S(=O)(=O)Nc3cc(C)nc(C)n3)cc2)c1	0.7
Cc1ccnc(NS(=O)(=O)c2ccc(NC(=O)c3ccco3)cc2)n1	3.62
COC(C)(C)C(=O)N1CCOC(c2cccc(Nc3ncc(C)s3)n2)C1 (stereo not drawn)	-13
O=C1CCCN1CCOCC(=O)N1CCOC(c2cccc(Nc3nccs3)n2)C1 (stereo not drawn)	-1.14
CC1CCc2cc(F)ccc2N1C(=O)CSc1nnc2c(n1)[nH]c1ccccc12 (stereo not drawn)	6.61
O=C(CO)N1CCC(c2cccc(Nc3ncc(-c4ccccc4)s3)n2)CC1	-21.4
Cc1ccnc(NS(=O)(=O)c2ccc(NC(=O)Cc3c(F)cccc3Cl)cc2)n1	10
CCOCCC(=O)Nc1ccc(S(=O)(=O)Nc2nccc(C)n2)cc1	-2.85
CC(C)c1ccc(OCC(=O)Nc2ccc(S(=O)(=O)Nc3ccccn3)cc2)cc1	4.55
COc1cc(NS(=O)(=O)c2ccc(Nc3nc(-c4c(C)nc5ncccn45)cs3)cc2)nc(OC)n1	2.39

Reference: the supplement of paper PMC12340641
